# In ChEMBL document CHEMBL1201862, “PubChem BioAssay data set” (2004):
# The campaign covered roughly 400,000 compounds. About 2,100 (0.53%) were called active. Not shown: some 14% with an inconclusive outcome. No rule for the calls is given here. The list comes from a sample in which actives are over-represented; it also holds similar structures and randomly drawn compounds.
# Molecular target: Ataxin-2 (Homo sapiens) (UniProt Q99700)
# Assay: qHTS for Inhibitors of ATXN expression.
# Assay type: functional
# Sequence of Ataxin-2 (Homo sapiens) (Q99700 whole entry): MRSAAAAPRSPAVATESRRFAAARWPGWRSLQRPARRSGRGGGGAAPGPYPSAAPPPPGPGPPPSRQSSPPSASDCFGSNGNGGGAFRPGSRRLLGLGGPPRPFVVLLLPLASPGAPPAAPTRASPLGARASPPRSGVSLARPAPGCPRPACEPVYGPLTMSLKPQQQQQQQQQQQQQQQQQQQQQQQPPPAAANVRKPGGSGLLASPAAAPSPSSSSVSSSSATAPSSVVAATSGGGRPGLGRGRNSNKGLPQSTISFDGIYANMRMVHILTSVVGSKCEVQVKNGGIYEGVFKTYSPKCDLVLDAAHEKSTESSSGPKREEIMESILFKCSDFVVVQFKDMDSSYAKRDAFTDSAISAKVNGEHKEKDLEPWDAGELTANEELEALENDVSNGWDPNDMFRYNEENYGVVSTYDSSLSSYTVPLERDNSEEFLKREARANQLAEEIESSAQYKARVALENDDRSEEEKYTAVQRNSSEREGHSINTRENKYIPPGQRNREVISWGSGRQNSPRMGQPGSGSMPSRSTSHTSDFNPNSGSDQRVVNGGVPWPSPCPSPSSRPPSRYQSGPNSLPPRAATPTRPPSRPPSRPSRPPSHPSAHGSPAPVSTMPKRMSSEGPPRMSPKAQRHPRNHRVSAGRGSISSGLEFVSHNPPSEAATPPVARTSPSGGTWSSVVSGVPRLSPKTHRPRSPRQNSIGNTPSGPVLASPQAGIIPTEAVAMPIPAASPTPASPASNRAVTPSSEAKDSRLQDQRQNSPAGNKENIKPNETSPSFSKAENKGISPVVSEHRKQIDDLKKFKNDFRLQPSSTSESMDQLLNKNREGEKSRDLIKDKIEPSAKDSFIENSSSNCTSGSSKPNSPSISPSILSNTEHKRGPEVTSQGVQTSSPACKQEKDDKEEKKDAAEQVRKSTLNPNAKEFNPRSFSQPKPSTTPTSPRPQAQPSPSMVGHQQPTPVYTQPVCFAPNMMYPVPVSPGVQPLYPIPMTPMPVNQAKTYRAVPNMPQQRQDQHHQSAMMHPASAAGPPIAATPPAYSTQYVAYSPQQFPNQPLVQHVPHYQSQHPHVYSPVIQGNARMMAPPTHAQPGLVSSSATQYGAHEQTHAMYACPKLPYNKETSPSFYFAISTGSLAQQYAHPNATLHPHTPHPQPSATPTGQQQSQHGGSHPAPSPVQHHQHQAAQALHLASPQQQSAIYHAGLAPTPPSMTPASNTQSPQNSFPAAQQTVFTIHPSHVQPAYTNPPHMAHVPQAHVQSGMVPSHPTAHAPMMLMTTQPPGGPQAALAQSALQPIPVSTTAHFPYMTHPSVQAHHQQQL
row,Structure (SMILES),Potency
1,Cc1nnc(NC(=O)CSc2cn(CCNC(=O)c3ccccc3)c3ccccc23)s1,inactive
2,CCN(CC)c1ccc2cc(C#N)c(=O)oc2c1,inactive
3,CCOC(=O)Cc1csc(NS(=O)(=O)c2ccc(SC)cc2)n1,inactive
4,CC(C)=CCC[C@H](C)C[C@@H]1Cc2nc(S)nc(O)c2[C@@H](c2ccc(F)cc2)O1,28.2 µM (active)
5,COC(=O)C1=C(C)N(Cc2ccccc2)C(NCc2ccccc2)=N[C@H]1c1cccc(C(F)(F)F)c1,35.5 µM (active)
6,CC(=O)NCCNc1nc2c(-c3cccc(C(F)(F)F)c3)nnn2c2ccccc12,inactive
7,CCC/C=C/c1ccc(CN2C(C(C)C)C(=O)N(Cc3cn(CCC4OCCCO4)nn3)CCS2(=O)=O)cc1 (stereo not given),22.4 µM (active)
8,CCN1C(=O)c2cccc3c(Cl)ccc(c23)C1=O,inactive
9,COc1cc2nc(NC(=O)c3ccc(S(=O)(=O)N4CCCC4)cc3)sc2cc1OC,inactive
10,Cc1ccc(CNC(=O)CN(C)S(=O)(=O)c2ccc(F)cc2)cc1,inactive
11,Cc1ccc(Cl)c(OCCCCN(C)Cc2ccccc2)c1,28.2 µM (active)
12,Cn1c(=O)c2c(nc(Oc3cccc(Br)c3)n2C)n(C)c1=O,inactive
13,CCc1nnc(NC(=O)CSc2nc3c(cc2C#N)CCC3)s1,inactive
14,CC[C@@H]1C(c2ccccc2)=NN(c2ccc(Br)cc2)[C@H]1C(=O)N1CCOC1=O,inactive
15,CCOC(=O)N1CCC(NC(=O)c2cc(C(=O)Nc3ccc(F)cc3F)ccc2CO)CC1,inactive
16,CC(=O)Nc1cc(-c2ccc(N3CCN(C)CC3)cc2)cn2c(-c3ccc(F)c(Cl)c3)cnc12,35.5 µM (active)
17,Cc1cc(NCCCCO)n2c(nc3ccccc32)c1C#N,inactive
18,COC(=O)[C@@]1(Cc2ccc(F)cc2)[C@H]2c3cc(C(=O)N4CCCC4)n(CC4CC4)c3C[C@H]2CN1C(=O)c1ccccc1,39.8 µM (active)
19,O=[N+]([O-])c1ccc(-c2cn3nc(-c4ccccc4)c(-c4ccccc4)nc3n2)cc1,inactive
20,O=C1c2cccc3c(N4CCCCC4)ccc(c23)C(=O)N1c1ccc(O)cc1,inactive
21,CCCCN1CCc2c(c3ccccc3n2Cc2ccccc2)C1,28.2 µM (active)
22,COc1cc(OC)nc(-n2ncc(Br)c(Br)c2=O)n1,10.6 µM (active)
23,COc1ccc(/C=N/n2c(S)nnc2COc2ccccc2)cc1OC,inactive
24,CC(C)(C)c1nc(SCC(=O)NCc2cccs2)c2ccccc2n1,inactive
25,Cc1cccc(Cl)c1OCCCn1ccnc1,inactive

row,Structure (SMILES),Potency
1,COc1ccc(OC)c(/C=C2\Oc3cc(OCC(=O)N4CCC[C@H]4C(=O)O)ccc3C2=O)c1,inactive
2,CCOc1cc(CNCCO)cc(Br)c1OCc1ccc(Cl)cc1Cl,39.8 µM (active)
3,CCCCn1c(NC(C)=O)c(C#N)c2nc3ccccc3nc21,inactive
4,Cc1ccc(CC2(OCCN(C)C)CCC(C(C)(C)C)CC2)cc1 (stereo not given),42.3 µM (active)
5,CCCCn1c(N)c(N(CCOC)C(=O)CN2c3ccccc3CC2C)c(=O)[nH]c1=O (stereo not given),inactive
6,CC(C)OC(=O)c1ccc(NCc2cc(O)ccc2O)cc1,29.9 µM (active)
7,COC(=O)[C@]12CCCCC=C1N(CCC1=CCCCC1)C(=O)[C@H](CC(=O)NCc1cccc3ccccc13)C2,25.1 µM (active)
8,Oc1ncnc2sc3c(c12)CN(Cc1ccccc1)CC3,inactive
9,Cc1ccccc1N(C(=O)c1snc(C(N)=O)c1N)C(C(=O)NCC1CCCO1)c1ccc(F)cc1 (stereo not given),inactive
10,C=CCn1/c(=N/C(=O)c2sc3ccccc3c2Cl)sc2cc(S(N)(=O)=O)ccc21,12.6 µM (active)
11,OCCCc1nc2n(n1)C(c1cccc(Cl)c1)C=C(c1ccccc1)N2 (stereo not given),inactive
12,Cc1cccn2c(=O)c3cc(C(=O)NCc4ccccc4)c(=N)n(CCOCCO)c3nc12,inactive
13,Nc1cccc2c1C(=O)N(C(=O)/C=C/c1ccc(F)cc1)C2=O,inactive
14,Brc1ccccc1OCCCN1CCCC1,inactive
15,O=C(OCCOc1ccccc1Cl)c1cc(S(=O)(=O)N2CCCCC2)ccc1N1CCOCC1,inactive
16,COc1ccc(-n2nc3ccc(N)cc3n2)cc1,inactive
17,Cc1ccc(S(=O)(=O)N2CCOCC2)cc1NC(=O)COC(=O)/C=C/c1ccco1,inactive
18,O=[N+]([O-])c1ccc(-c2nc(Nc3cccc(O)c3)c3ccccc3n2)cc1,31.6 µM (active)
19,CN1C[C@@H]2[C@@H]3C(=O)N(Cc4ccccc4)C(=O)[C@@H]3[C@](Cc3ccccc3)(C1=O)N2C(=O)c1ccc(C(C)(C)C)cc1,15.8 µM (active)
20,N#CCSc1ccc2nc(-c3ccccc3)cn2n1,inactive
21,CCN1CCN(Cc2c(O)ccc3c(C)c(-c4ccccc4)c(=O)oc23)CC1,inactive
22,Oc1cc(CSc2ccc(Cl)cc2)nc(-c2ccccn2)n1,1.41 µM (active)
23,NC(=O)N/N=C\c1cc(Br)ccc1O,inactive
24,Cc1cccc(C)c1N=C(S)NCCc1ccc(O)c(O)c1,inactive
25,CCN1C(=O)c2cccc3c(S(=O)(=O)NCc4ccccc4)ccc1c23,inactive
